test system: PAK2; conditions: concentration: 1 μM, replicates: in singlicate; n = 1
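Further: KINOMEscan kinase panel screen.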

SMILES	%Inh [%]
NS(=O)(=O)c1cccc(-c2ccc3ncc(N4CCOCC4)nc3c2)c1 [GSK1535721]	0
CN1c2ccc(CNc3ccc(F)cc3)cc2-c2c(cnn2C)S1(=O)=O	14
Cc1cn2c(=O)cc(N3CCOCC3)nc2n1Cc1cccc(Cl)c1Cl [GSK2334006]	10
CC(C)(C)n1cnc2c(N)ncnc21 [SKF-97359]	0
O=c1cc(N2CCOCC2)nc2n(Cc3cccc(F)c3)ccn12 [GSK2297430]	9
O=C(c1ccc(-c2cc(-c3c[nH]nc3-c3ccccn3)ccn2)cc1)N1CCOCC1 [GW812171]	0
COc1ccc(Nc2nccc(N3CCC(NC(=O)Nc4cccc(C(C)=O)c4)C3)n2)cc1 (stereo not drawn) [GSK1379731]	6
Cc1ccc(NC(=O)c2ccnc(N3CCN(C)CC3)c2)cc1-c1ccc(C(=O)NCC2CC2)cc1 [GW775604]	37
Nc1nccc(-c2c(-c3ccc(F)cc3)ncn2C2CCN(CC(F)(F)F)CC2)n1 [SB-236560]	0
Cc1nnc(-c2ccc3ncc(-c4ccc(S(C)=O)cc4)n3c2)o1 (stereo not drawn)	3
CN(C1=C(c2ccccc2)C(=O)NC1=O)c1ccccc1 [SB-334860]	0
CSc1ccc(-c2cc3ncnc(SCC(=O)O)c3s2)cc1	0
O=C1Cc2cc(Nc3nc(NCc4cccc(S(=O)(=O)C(F)(F)F)c4)ncc3C(F)(F)F)ccc2N1	0
Cc1ccc(C(=O)NCC(N)=O)cc1-n1c(C)cc(OCc2ccc(F)cc2F)c(Br)c1=O	14
CN(C(=O)c1ccc(-c2cc(-c3c[nH]nc3-c3ccccn3)ccn2)cc1)C1CCOCC1 [GW810083]	0
c1ccc(-c2cc(-c3c[nH]nc3-c3ccccn3)ccn2)cc1 [GW576604]	13
COc1cc2c(cc1OC[C@@H](O)CO)ncc1c3ccc(C#N)cc3[nH]c21	0

SMILES	%Inh [%]
CCCCCc1nc2c(N)ncnc2n1CCCCC [SKF-97255]	67
Fc1ccc(-c2ncn(CCCN3CCOCC3)c2-c2cccnc2)cc1 [SB-211743]	23
Cc1cccc(Cn2ccn3c(=O)cc(N4CCOCC4)nc23)c1 [GSK2297542]	25
Fc1ccc(-c2nn3c(OCC(F)(F)F)cccc3c2-c2ccncc2)cc1 [GW514784]	0
COc1cc2c(cc1OCCN1CCN(C)CC1)ncc1c3ccc(C#N)cc3[nH]c21	39
COc1ccc(COc2cc(-n3cnc4ccccc43)sc2C(N)=O)cc1 [GSK1024304]	4
O=C(NOCC1CC1)c1ccc(F)c(F)c1Nc1ccc(I)cc1Cl	0
Cc1c2ccc(N(C)c3ccnc(Nc4cccc(S(N)(=O)=O)c4)n3)cc2nn1Cc1ccccc1.Cl.Cl [GW787226]	49
O=c1cc(N2CCOCC2)nc2n(Cc3cccc(C(F)(F)F)c3)ccn12 [GSK2297543]	14
Cc1nnc(-c2ccc(C)c(-c3ccc(C(=O)Nc4ccc(NS(C)(=O)=O)cc4)cc3)c2)o1 [GW702865]	0
O=C(NCCNc1ccnc(Nc2ccc(F)cc2)n1)c1cc2ccccc2s1 [GSK1379874]	0
Cc1nnc(-c2ccc3occ(-c4ccc(C(C)O)cc4)c3c2)o1 (stereo not drawn)	16
CCn1cnc2c(N)ncnc21 [GW345098]	0
N#Cc1c(N2CCOCC2)sc(-c2ccn[nH]2)c1-c1ccc(Cl)cc1	17
Cl.Oc1cccc(Nc2ccnc3cc(-c4ccncc4)ccc23)c1 [GW494601]	0
O=C(NCCNc1ccnc(Nc2ccc(F)cc2)n1)Nc1ccccc1F [GSK1379880]	0

Reference: article PMC5540273 (PLoS ONE, 2017)
